Records with an inconclusive call do not appear. A call without a number means that no potency is given here. Values without a mark were called inactive. Calls of active or inactive are those of the source. The call rests on the fitted dose curve; in most records, active means well fitted inhibition curve with a large enough effect; inconclusive means small, poorly fitted or top-dose-only effect; inactive means no such curve, though single readings can be large or run the other way.
What was measured:
[1] = system: Zika virus NS2B-NS3 protease (unlinked complex); test: Primary screen GU Rhodamine qHTS for Zika virus inhibitors: Unlinked NS2B-NS3 protease assay (AID 1347159); further: nearly all actives have a fitted effect of over 60% in size
In short: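 Compounds, tested up to 114 microM, were incubated for 15 minutes with 25 nM unlinked NS2B-NS3 protease at pH 8.0. Cleavage of 1.5 microM Rhodamine110 substrate was then followed by fluorescence for 15 minutes.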

[2] = system: Zika virus NS2B-NS3 protease (linked construct); test: Primary screen NINDS Rhodamine qHTS for Zika virus inhibitors (AID 1347160); further: nearly all actives have a fitted effect of over 55% in size
In short: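 Percent inhibition, normalized to uninhibited and enzyme-free controls, is fitted to a 4-parameter Hill equation. Fluorescence change comes from a 15-min cleavage of 1.5 microM bis-peptide Rhodamine110 substrate by 25 nM linked NS2B-NS3 at room temperature.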
Potency means the concentration at half of the fitted maximal effect.

SMILES | Potency [1] | Potency [2] | activity change, negative = inhibition [1]
C[C@@]12CC3(S(=O)(=O)O)OC(O1)[C@]1(COC(=O)c4ccccc4)[C@H]3C[C@]21O[C@@H]1O[C@H](CO)[C@@H](O)[C@H](O)[C@H]1O | inactive | inactive | 
CCC1=C(C)C(=O)C(C)CC12C(=O)CCC2C(=O)O (configuration not stated) | inactive | inactive | 
O=C(O)c1cc(C(F)(F)F)ccc1N1CC[C@H](OCc2ccccn2)C1 | inactive | inactive | 
COc1ccccc1CN[C@H]1CCCN[C@H]1c1ccccc1 | inactive | inactive | 
CC1C2=CC(=O)OC2(O)CC2C1C(OC(=O)c1ccccc1)C(OC(=O)c1ccccc1)C1(O)C2(C)CCC(O)C1(C)C(=O)O (configuration not stated) | inactive | inactive | 
CC(C)c1ccc2c(c1)CCC1[C@](C)(C(=O)O)CCC[C@]21C (some centres not stated) | 20 µM (active) | 12.4 µM (active) | 
CC(=O)O[C@@H]1[C@H](OC(C)=O)C[C@@]2(C)C(CC[C@@H](C)[C@]23Cc2c(O)cc4c(c2O3)CN([C@@H](CCC(=O)O)C(=O)O)C4=O)C1(C)C (some centres not stated) | inactive | inactive | 
COC(=O)C1C(O)CCC2CN3CCc4c([nH]c5ccccc45)C3CC21 (configuration not stated) | 12.6 µM (active) | inactive | 
COc1cccc(OC)c1-c1ccc(C[C@H](NC(=O)c2c(Cl)cccc2Cl)C(=O)O)cc1 | inactive | inactive | 
CC1(C)CC[C@]2(C(=O)O[C@@H]3O[C@H](CO[C@@H]4O[C@H](CO[C@@H]5O[C@H](CO)[C@H](O)[C@H](O)[C@H]5O)[C@@H](O)[C@H](O)[C@H]4O)[C@@H](O)[C@H](O[C@@H]4O[C@H](CO)[C@@H](O)[C@H](O)[C@H]4O)[C@H]3O)[C@H](O)C[C@]3(C)C(=CCC4[C@@]5(C)CC[C@H](O[C@@H]6OC[C@@H](O)[C@H](O)[C@H]6O)[C@@](C)(C(=O)O)C5CC[C@]43C)[C@@H]2C1 (some centres not stated) |  | inactive | 8.5% [at 19.1 µM]
COC(O)(CC(C)C)C1Oc2cc(C)[nH]c(=O)c2O1 (configuration not stated) | inactive | inactive | 
Cc1c(O)cc2c(c1O)COC1(O)CCCOC21 (configuration not stated) | inactive | inactive | 
NC(=O)[C@@H]1CC[C@H](c2ccc(OCc3ccccc3F)cc2)N1 | inactive | inactive | 
NC(=O)c1ccc(F)c2c1C[C@@H](N(C1CCC1)C1CCC1)CO2 | inactive | inactive | 
COc1ccc(-n2c(SCC#N)nc3sc4c(c3c2=O)CCCC4)cc1 | inactive | inactive | 
CCC(C)/C=C(C)/C=C/C1=CC2=C(Cl)C(=O)C(C)(O)C(=O)C2(O)C(OC)O1 (configuration not stated) | 15.8 µM (active) | 10 µM (active) | 
CNc1nc(Nc2cn(C(C)(C)C#N)nc2C)ncc1C(F)(F)F | inactive | inactive | 
C=C(C)[C@@H]1CC[C@]2(C(=O)O)CC[C@]3(C)C(CCC4[C@]5(C)C(CC[C@]43C)C(C)(C)[C@@H](O)[C@@H]5C(=O)O)C12 (some centres not stated) | inactive | inactive | 
Nc1ccc(-n2nc(C(F)(F)F)cc2C(F)(F)F)cc1 | inactive | inactive | 
C=C1[C@H](OC(C)=O)[C@H]2[C@@H](OC(=O)c3ccccc3)[C@@H](C)C[C@]2(O)[C@@H](OC(C)=O)[C@H](C)/C=C/C(C)(C)C(=O)[C@H](OC(C)=O)[C@H]1OC(C)=O | inactive | inactive | 
COC(=O)C1=CO[C@@H](O[C@@H]2O[C@H](CO)[C@@H](O)[C@H](O)[C@H]2O)[C@@H]2C(CO)=CC[C@H]12 | inactive | inactive | 
COc1ccc(CC(=O)NCc2ccccc2-c2ccccc2C(=O)NCCc2cccnc2)cc1 | inactive | inactive | 
COc1ccc(CCc2nc3cc(-c4c(C)noc4C)ccc3n2C[C@H](C)N2CCOCC2)cc1Cl | inactive | inactive | 
COC(=O)Cn1nc(-c2cccc(OC)c2)c2ccccc21 | inactive | inactive | 
CC1=C2C[C@@]3(C)[C@@H](CCC[C@@H]3C)C[C@@]2(O)OC1=O | inactive | inactive | 
CC12CC34CC(O)C5C(CO)(CO)CC(=O)CC5(C)C3CC1C2C4 (configuration not stated) | inactive | inactive | 

Reference: PubChem BioAssay (NCATS)
